The test system of this assay is Vero E6 infected with SARS-CoV-2. As to the kind of experiment: inhibition of SARS-CoV-2 cytopathic effect; higher = more antiviral protection, active = above 15. The settings on record: 48 h. On the technique in general: Protection from cytopathic effect is a common read-out in antiviral testing.

Each structure is given as a SMILES string.

For `OC(CCN1CCCCC1)(c1ccccc1)C1CC2C=CC1C2` (stereo not given) [biperiden], the “inhibition of SARS-CoV-2 cytopathic effect” value (“inhibition” below) runs as follows: (1 nM) 0.1% (inactive); (8.33 nM) -0.07% (inactive); (100 nM) 0.23% (inactive); (833.33 nM) -2.88% (inactive); (10000 nM) -2% (inactive).

As to `O=C(O)c1ccc(S(=O)(=O)N(Cl)Cl)cc1` [halazone], the “inhibition” value runs as follows: (1 nM) -0.04% (inactive); (8.33 nM) 2.43% (inactive); (100 nM) -0.73% (inactive); (833.33 nM) -4.46% (inactive); (10000 nM) -0.76% (inactive).

Regarding `CN(C)/N=N/c1[nH]cnc1C(N)=O` [dacarbazine], the “inhibition” value by setting is: (1 nM) 2.03% (inactive); (8.33 nM) 1.02% (inactive); (100 nM) 2.4% (inactive); (833.33 nM) 2.07% (inactive); (10000 nM) -3.02% (inactive).

Regarding `Clc1cccc(-c2nnnn2Cc2cccnc2)c1Cl`, the “inhibition” value is -1.94% (inactive) (1 nM); -0.7% (inactive) (8.33 nM); 0.71% (inactive) (100 nM); -2.59% (inactive) (833.33 nM); -3.45% (inactive) (10000 nM).

As for `CCOC(=O)C1=C(N)Oc2ccc(Br)cc2C1C(C#N)C(=O)OCC` (stereo not given), the “inhibition” value by setting is: (1 nM) -0.86% (inactive); (8.33 nM) 0.28% (inactive); (100 nM) 0.47% (inactive); (833.33 nM) 0.895% (inactive); (10000 nM) 2.46% (inactive).

Regarding `COc1cc2c(Nc3ccc(NC(=O)c4ccccc4)cc3)ncnc2cc1OCCCN1CCOCC1`, the “inhibition” value was -0.39% (inactive) (1 nM); 0.92% (inactive) (8.33 nM); -0.95% (inactive) (100 nM); 0.98% (inactive) (833.33 nM); 0.98% (inactive) (10000 nM).

As for `CC1(C)CC[C@]2(C(=O)O)CC[C@]3(C)[C@H](C(=O)C=C4[C@@]5(C)C=C(C#N)C(=O)C(C)(C)[C@@H]5CC[C@]43C)[C@@H]2C1` [bardoxolone], the “inhibition” value (1 nM) was -1.22% (inactive); the “inhibition” value (8.33 nM) was -1.62% (inactive); the “inhibition” value (100 nM) is 2.92% (inactive); the “inhibition” value (833.33 nM) was 3.36% (inactive); the “inhibition” value (10000 nM) was 28.9% (active).

For `C#CCN(C)[C@H](C)Cc1ccccc1` [selegiline], the “inhibition” value was 0.68% (inactive) (1 nM); -1.21% (inactive) (8.33 nM); 1.02% (inactive) (100 nM); 0.09% (inactive) (833.33 nM); -0.75% (inactive) (10000 nM).

For `NC(=O)c1ncn([C@@H]2O[C@H](CO)[C@@H](O)[C@H]2O)c1O` [mizoribine], the “inhibition” value is, setting by setting: (1 nM) -1.24% (inactive); (8.33 nM) -0.82% (inactive); (100 nM) 0.9% (inactive); (833.33 nM) 0.29% (inactive); (10000 nM) -1.77% (inactive).

For `CCn1c(=O)c2c(nc(/C=C/c3ccc(OC)c(OC)c3)n2C)n(CC)c1=O` [istradefylline], the “inhibition” value was 1.05% (inactive) (1 nM); -1.49% (inactive) (8.33 nM); -0.91% (inactive) (100 nM); -0.33% (inactive) (833.33 nM); 2.33% (inactive) (10000 nM).

With `NC[C@H]1CC[C@H](C(=O)O)CC1` [tranexamic-acid], the “inhibition” value was 1.98% (inactive) (1 nM); 1.51% (inactive) (8.33 nM); 2.74% (inactive) (100 nM); 0.85% (inactive) (833.33 nM); -0.32% (inactive) (10000 nM).

For `COc1ccccc1OCCNCC(O)COc1cccc2[nH]c3ccccc3c12` (stereo not given) [carvedilol], the “inhibition” value reads like this: (1 nM) 2.73% (inactive); (8.33 nM) 3.88% (inactive); (100 nM) 0.32% (inactive); (833.33 nM) -1.02% (inactive); (10000 nM) -1.85% (inactive).

`CCC[C@H](N[C@@H](C)C(=O)N1[C@H](C(=O)O)C[C@@H]2CCCC[C@@H]21)C(=O)OCC` [perindopril]: the “inhibition” value by setting is: (1 nM) -0.73% (inactive); (8.33 nM) 1.32% (inactive); (100 nM) -0.77% (inactive); (833.33 nM) 0.99% (inactive); (10000 nM) 0.19% (inactive).

On to `C[C@H](CCC(=O)O)[C@H]1CC[C@H]2[C@@H]3[C@@H](O)C[C@@H]4C[C@H](O)CC[C@]4(C)[C@H]3CC[C@]12C` [ursodiol], for which the “inhibition” value reads like this: (1 nM) 0.455% (inactive); (8.33 nM) 1.77% (inactive); (100 nM) 3.56% (inactive); (833.33 nM) 1.38% (inactive); (10000 nM) 0.145% (inactive).

Take `CNC(=O)CN1CCC(Oc2cc3c(Nc4cccc(Cl)c4F)ncnc3cc2OC)CC1`: the “inhibition” value runs as follows: (1 nM) -0.01% (inactive); (8.33 nM) 0.66% (inactive); (100 nM) -6.91% (inactive); (833.33 nM) -7.8% (inactive); (10000 nM) -13.6% (inactive).

Turning to `O=C(O)c1cc(=O)[nH]c(=O)[nH]1` [orotic-acid], the “inhibition” value by setting is: (1 nM) -2.95% (inactive); (8.33 nM) 1.49% (inactive); (100 nM) -1% (inactive); (833.33 nM) 0.78% (inactive); (10000 nM) 0.21% (inactive).

On to `CCCCC(=O)N(Cc1ccc(-c2ccccc2-c2nnn[nH]2)cc1)[C@H](C(=O)O)C(C)C` [valsartan], for which the “inhibition” value reads like this: (1 nM) 0.84% (inactive); (8.33 nM) -1.89% (inactive); (100 nM) 0.86% (inactive); (833.33 nM) 0.99% (inactive); (10000 nM) 0.91% (inactive).

For `CNC1CC(c2ccc(Cl)c(Cl)c2)c2ccccc21` (stereo not given) [indatraline], the “inhibition” value is, setting by setting: (1 nM) -0.39% (inactive); (8.33 nM) 0.4% (inactive); (100 nM) 0.7% (inactive); (833.33 nM) -3.42% (inactive); (10000 nM) -10.8% (inactive).

For the origin of these results see the supplement of paper PMC13380429.
